Source: PMC7819943, “Rice protein-binding microarrays: a tool to detect cis-acting elements near promoter regions in rice”
In all, about 39,000 sequences were measured (“fluorescence intensity (a.u.)”: median about 4,300, highest 2% from about 39,000 on). Shown is part of a subset that was picked to be rich in the highest values.

molecular target: T1, OsSMF1 (Oryza sativa, UniProt Q6ZLB0 1-436); experiment: protein-binding microarray (RPBM); PBS, 2% BSA, 51.3 ng/ul salmon testes DNA, 50 uM zinc acetate, 200 nM TF, 25 C, 1 h; high values mean tight binding; settings: protein: recombinant; tags: N-terminal polyhistidine and DsRed monomer fusion (pET32a); chain copies: 2; label: CyDye5-dUTP incorporated in the synthesized complementary strand; 3' TTTTT single-stranded linker to array surface; dsDNA, one strand shown
T1 sequence: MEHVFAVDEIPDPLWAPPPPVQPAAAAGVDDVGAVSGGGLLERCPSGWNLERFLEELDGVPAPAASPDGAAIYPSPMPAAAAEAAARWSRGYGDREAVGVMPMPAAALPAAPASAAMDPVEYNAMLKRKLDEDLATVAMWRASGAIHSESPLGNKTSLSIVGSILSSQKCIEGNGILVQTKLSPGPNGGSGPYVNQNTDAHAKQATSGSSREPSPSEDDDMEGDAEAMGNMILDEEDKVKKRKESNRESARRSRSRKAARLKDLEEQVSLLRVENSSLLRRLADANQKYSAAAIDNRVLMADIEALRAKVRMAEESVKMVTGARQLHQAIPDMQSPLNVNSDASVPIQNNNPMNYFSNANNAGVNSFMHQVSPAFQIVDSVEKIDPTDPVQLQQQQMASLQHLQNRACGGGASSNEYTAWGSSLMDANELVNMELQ
In short: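 Binding signal is defined as the fluorescence intensity of each feature in arbitrary units, read on an Axon 4000B scanner. Transcription factors with N-terminal polyhistidine and DsRed fusions came from E. coli BL21-CodonPlus and were purified on Ni–NTA. They were incubated at 200 nM for 1 h at 25 °C on a custom Agilent array that had been made double-stranded with Cy5-dUTP, with 50 µM zinc acetate present, and the array was washed.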

Question: Which binding signal does the source give for “ACAACAGCTCGATCCATCCACGCGCGCGTGACGGCTCGGCCGGAGTCACCTAGTGCAG” here?
Answer: The binding signal was 4690 fluorescence intensity (a.u.).

Question: For “TTGAAACTGTGCATGCGCATCACCTTCATGCCCAAAATTTCGGAGTCACCTAGTGCAG”, which binding signal is on record?
Answer: Its binding signal is 3160 fluorescence intensity (a.u.).

Question: Which binding signal does the source give for “CCGCTCCGCCTACTCTGGCCACGCGCTGACGCCGCGTCCCCGGAGTCACCTAGTGCAG” here?
Answer: Its binding signal is 7060 fluorescence intensity (a.u.).

Question: Which binding signal does the source give for “GTTGCAGAGCAGCTCGCGCCGCGCGCGTACACTCGCTTTGCGGAGTCACCTAGTGCAG” here?
Answer: Its binding signal is 6780 fluorescence intensity (a.u.).

Question: For “CATTCAACGCTCGCGTGCGTGCAGTGCCGTGTGTGGACCGCGGAGTCACCTAGTGCAG”, which binding signal is on record?
Answer: The binding signal was 54900 fluorescence intensity (a.u.).

Question: For “TTCCCGGTCTCTTATTATCCATATCATAAGTAAATTAGTTCGGAGTCACCTAGTGCAG”, which binding signal is on record?
Answer: The binding signal was 7670 fluorescence intensity (a.u.).

Question: For “AAATAGCCAAGCCATATCATCTCATCCATATCATAATCGGCGGAGTCACCTAGTGCAG”, which binding signal is on record?
Answer: The binding signal was 3200 fluorescence intensity (a.u.).

Question: With “ACTGCTCACGCCTTAACTGCGCGTCTTAAGGTGGCGTGGCCGGAGTCACCTAGTGCAG” as the sequence, how does the binding signal read?
Answer: Its binding signal is 4310 fluorescence intensity (a.u.).

Question: For “ATCTGTTAGGTATTTAATTTATTTTCTTTTGCTATGTCAGCGGAGTCACCTAGTGCAG”, which binding signal is on record?
Answer: The binding signal was 3880 fluorescence intensity (a.u.).

Question: “CTAATATATTGACGTGTAATTCTTTTGTGTGTTTGTGAAACGGAGTCACCTAGTGCAG” was tested. Which binding signal did it give?
Answer: The binding signal was 6530 fluorescence intensity (a.u.).

Question: Which binding signal does the source give for “TACTAATTTAATCCCCTTTGATCTGCTGACTGGTTTACTACGGAGTCACCTAGTGCAG” here?
Answer: The binding signal was 5140 fluorescence intensity (a.u.).

Question: With “GCCTAGCCAGGATCGCCGCCGGCGGCGCCGCCGAGTCACACGGAGTCACCTAGTGCAG” as the sequence, how does the binding signal read?
Answer: Its binding signal is 33100 fluorescence intensity (a.u.).

Question: With “TTATGAGTTTAGAGGGATGATTAGGATACATGGGAATTTTCGGAGTCACCTAGTGCAG” as the sequence, how does the binding signal read?
Answer: The binding signal was 22200 fluorescence intensity (a.u.).

Question: How did the binding signal turn out when “CCAAGCAAGCATACAGAGAGCAATAAAAGTATAAAACACACGGAGTCACCTAGTGCAG” was run?
Answer: Its binding signal is 4950 fluorescence intensity (a.u.).

Question: Which binding signal does the source give for “TTAAATGGTCATTCCTGTGTTTTACAATCATATATCTTACCGGAGTCACCTAGTGCAG” here?
Answer: The binding signal was 3990 fluorescence intensity (a.u.).

Question: “ATATTGTCACGTGTCACATGTTAGTTTGTTCAGGAACGGACGGAGTCACCTAGTGCAG” was tested. Which binding signal did it give?
Answer: Its binding signal is 5880 fluorescence intensity (a.u.).

Question: With “CGGAAAAGAAAGCCATGGAAGAAATGACGCAAGCAGCGGACGGAGTCACCTAGTGCAG” as the sequence, how does the binding signal read?
Answer: The binding signal was 4230 fluorescence intensity (a.u.).

Question: For “CAATAGACTTCAAGGAAGCATACCAATACCAGTAACCACACGGAGTCACCTAGTGCAG”, which binding signal is on record?
Answer: Its binding signal is 40800 fluorescence intensity (a.u.).

Question: How did the binding signal turn out when “CCTTCCACATATGCTCATTCGAAAGTAACAAATTCACTCGCGGAGTCACCTAGTGCAG” was run?
Answer: The binding signal was 3190 fluorescence intensity (a.u.).

Question: With “TTGGGGAAAAGTTTTGAGTTTGATTGTCACATCGGATATACGGAGTCACCTAGTGCAG” as the sequence, how does the binding signal read?
Answer: The binding signal was 53000 fluorescence intensity (a.u.).

Question: With “ACCTTGAGTTTGAGTGCGATTCCTCCCTTCTTTCGGTCACCGGAGTCACCTAGTGCAG” as the sequence, how does the binding signal read?
Answer: Its binding signal is 21100 fluorescence intensity (a.u.).

Question: How did the binding signal turn out when “TTGGGCGGCGGTGCGGGGAGGCTGAGGGGCGGCGCCGGCGCGGAGTCACCTAGTGCAG” was run?
Answer: Its binding signal is 3580 fluorescence intensity (a.u.).

Question: How did the binding signal turn out when “TTTATCAAATATTTTGTTCCAAAGCTTACATAAGCATATGCGGAGTCACCTAGTGCAG” was run?
Answer: The binding signal was 3320 fluorescence intensity (a.u.).

Question: How did the binding signal turn out when “CACCCGACTCAGATACCCGAATCCACGTCAGCCCAGAGCCCGGAGTCACCTAGTGCAG” was run?
Answer: Its binding signal is 14300 fluorescence intensity (a.u.).

Question: For “AATCTATGCATATATATATATATATATATGTCTAGATTCACGGAGTCACCTAGTGCAG”, which binding signal is on record?
Answer: The binding signal was 3240 fluorescence intensity (a.u.).

Question: For “AATATGGATTATTACCAAGAATTTATCCGTTGTTTTGCTACGGAGTCACCTAGTGCAG”, which binding signal is on record?
Answer: Its binding signal is 40700 fluorescence intensity (a.u.).

Question: With “AGAATCGCTTATATTATGGGACGGACGTAACATATAGAAGCGGAGTCACCTAGTGCAG” as the sequence, how does the binding signal read?
Answer: The binding signal was 41100 fluorescence intensity (a.u.).

Question: “CTGCTGCCGTCGCAGAAGGTGCTGACATGGCCAGGGGTGGCGGAGTCACCTAGTGCAG” was tested. Which binding signal did it give?
Answer: Its binding signal is 45300 fluorescence intensity (a.u.).

Question: With “AGAAAAGGAGGAAAAGAATTTCCCTGGGATTTAAAATATTCGGAGTCACCTAGTGCAG” as the sequence, how does the binding signal read?
Answer: The binding signal was 26300 fluorescence intensity (a.u.).

Question: “GCTGGTAAAGCGGTGCGCCGGTGCCGCCACGTCCTCGCACCGGAGTCACCTAGTGCAG” was tested. Which binding signal did it give?
Answer: The binding signal was 15100 fluorescence intensity (a.u.).

Question: With “GTACGTCGGAAGCAACGGCAGACATGACAGCATATGGCCTCGGAGTCACCTAGTGCAG” as the sequence, how does the binding signal read?
Answer: Its binding signal is 15900 fluorescence intensity (a.u.).

Question: “CCGTTGCCGCGCCGTGGACCGACAGCCACTGACGTCACCCCGGAGTCACCTAGTGCAG” was tested. Which binding signal did it give?
Answer: The binding signal was 18600 fluorescence intensity (a.u.).

Question: “CTAGACGCCGGCGACGACGAGGGTGGTTGGGTTGTGGATACGGAGTCACCTAGTGCAG” was tested. Which binding signal did it give?
Answer: The binding signal was 3740 fluorescence intensity (a.u.).

Question: Which binding signal does the source give for “ATGCAGCCACACGGATGTTGGACGTCATTGTCTATAGTGTCGGAGTCACCTAGTGCAG” here?
Answer: The binding signal was 4580 fluorescence intensity (a.u.).

Question: “ATAGAAACATAGCGTGACACAACATAACAAACCAATGCAACGGAGTCACCTAGTGCAG” was tested. Which binding signal did it give?
Answer: Its binding signal is 4630 fluorescence intensity (a.u.).

Question: “TACATTATATTCAATTCTAACTTTCGGAAATATTATATAGCGGAGTCACCTAGTGCAG” was tested. Which binding signal did it give?
Answer: Its binding signal is 26900 fluorescence intensity (a.u.).

Question: For “CCTACCACTGTTGAGTAACCACGTCTTTCGACGTATGCAGCGGAGTCACCTAGTGCAG”, which binding signal is on record?
Answer: The binding signal was 6930 fluorescence intensity (a.u.).

Question: How did the binding signal turn out when “CACACGCCAACCCGGCCCCACACGTCAGCCACTCCCACTGCGGAGTCACCTAGTGCAG” was run?
Answer: Its binding signal is 7300 fluorescence intensity (a.u.).

Question: How did the binding signal turn out when “ACCCCTGCGAATATATAATTTCCCCGCGAGGCCGCGAGCCCGGAGTCACCTAGTGCAG” was run?
Answer: The binding signal was 47700 fluorescence intensity (a.u.).

Question: With “AGAAGTATTTCTGCGTCATTGTTGGAAATTATATTTCTAGCGGAGTCACCTAGTGCAG” as the sequence, how does the binding signal read?
Answer: The binding signal was 3650 fluorescence intensity (a.u.).

Question: With “CTCAAAGCATTATAAAACTTGCTGGCTTTGTCCCCTTCATCGGAGTCACCTAGTGCAG” as the sequence, how does the binding signal read?
Answer: Its binding signal is 3250 fluorescence intensity (a.u.).

Question: “GGCGCTGATGTCATGCTGACGTCAGTGCCTGATTTTGCTCCGGAGTCACCTAGTGCAG” was tested. Which binding signal did it give?
Answer: Its binding signal is 56100 fluorescence intensity (a.u.).
